Experimental findings from PubChem BioAssay (Tox21) are described below.

“And” between values parts separate entries of the source, which are not always exact repeats. Identical values can stand only once. Inconclusive results are not listed. The source made the active and inactive calls. Unless noted, the call rests on the fitted dose curve.

Assay [1] can be described thus: Nuclear factor erythroid 2-related factor 2/antioxidant responsive element (Nrf2/ARE) small molecule agonists: qHTS cell viability counter screen in human keratinocytes (AID 1919968; active means well fitted curve in the direction sought with a large enough effect in the repeat runs; an effect the other way counts as inactive or inconclusive; further: nearly all actives have a fitted effect of over 55% in size; further: potency means the concentration at half of the fitted maximal effect). In short, it runs like this:
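Cells of the KeratinoSens line were plated at 1,500 per well and left for 5 h before compound transfer from DMSO stocks. After a 23 h incubation (37 C, 5% CO2), CellTiter-Fluor was added. Signal was taken as fluorescence intensity 1 h later.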
(In qHTS, concentration-response curves come from the screen itself.)

Assay [2] in a line: Nuclear factor erythroid 2-related factor 2/antioxidant responsive element (Nrf2/ARE) small molecule agonists: luciferase reporter gene qHTS assay in human keratinocytes (AID 1919969). Further: nearly all actives have a fitted effect of over 35% in size. Further: potency means the concentration at half of the fitted maximal effect. Background: A reporter such as luciferase makes a cellular process visible.
Assay [3] concerns the target Gonadotropin-releasing hormone receptor (Homo sapiens) (UniProt P30968). In words: Human gonadotropin-releasing hormone receptor (GnRHR) small molecule agonists, calcium flux assay in GnRHR-HEK293 cells (AID 1920063). Further: nearly all actives have a fitted effect of over 35% in size. In short, it runs like this:
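Compounds dissolved in DMSO are pin-transferred onto dye-loaded GnRHR-HEK293 cells, which were seeded 18 h before at 37 C/5% CO2. Calcium signal is read as fluorescence intensity at 1 s intervals for 3 min.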
For orientation: A change in cytosolic calcium serves as a functional read-out for many receptors and channels.

Assay [4] concerns the target KiSS-1 receptor (Homo sapiens) (UniProt Q969F8). The assay can be described thus: Human kisspeptin (KISS1R) small molecule agonists, calcium flux assay in KISS1R-HEK293 cells (AID 1920064; active means well fitted curve in the direction sought with a large enough effect in the repeat runs; an effect the other way counts as inactive or inconclusive). In short, it runs like this:
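Cell line: HEK293, stable human KISS1R. Dye loading 1 h at 37 C after 18 h culture. Read: kinetic fluorescence, 480/540 nm, 3 min at 1 s intervals.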

A short description of assay [5]: G protein-coupled receptor (GPCR) small molecule agonists, calcium flux assay: HEK293 wild type cell line counter screen (AID 1920065). In a few lines:
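Tox21 10K compounds, 15 concentrations each in triplicate, pin-transferred in DMSO onto dye-loaded cells; kinetic read at 480/540 nm for 3 min, 1 s intervals.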

Assay [6] can be described thus: p53 small molecule agonists, cell-based qHTS assay with rat liver microsomes (AID 1963578). In a few lines:
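With rat liver microsomes and NADPH present (0.5 mg/mL final each), p53RE-bla cells are treated with compound for 16 h at 37 C. LiveBLAzer detection mixture is then applied for 2 h at room temperature in the dark.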

Assay [7] in a line: p53 small molecule agonists, cell-based qHTS assay with human liver microsomes: qHTS cell viability counter screen (AID 1963579). Further: nearly all actives have a fitted effect of over 45% in size. Further: potency means the concentration at half of the fitted maximal effect. In a few lines:
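In this multiplexed counter screen, the reporter plates were subsequently treated with CellTiter-Glo so that cell viability, reflected by luminescence, could be recorded for p53RE-bla cells dosed 16 h with compounds under microsomal activation (HLM and NADPH).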

Assay [8] can be described thus: p53 small molecule agonists, cell-based qHTS assay with rat liver microsomes: qHTS cell viability counter screen (AID 1963580). Further: nearly all actives have a fitted effect of over 45% in size. Further: potency means the concentration at half of the fitted maximal effect. In short, it runs like this:
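Rat liver microsome (0.5 mg/mL final) and NADPH (0.5 mg/mL final) co-incubation with compounds for 16 h at 37 C on HCT-116 p53RE-bla cells; cytotoxicity taken from intracellular ATP luminescence.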

Assay [9] can be described thus: p53 small molecule agonists, cell-based qHTS assay: qHTS cell viability counter screen (AID 1963581). Further: nearly all actives have a fitted effect of over 45% in size. In a few lines: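 ATP content measured by luminescence in HCT-116 p53RE-bla cells treated 16 h at 37 C, same wells as the reporter screen.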
Assay [10] in a line: p53 small molecule agonists, cell-based qHTS assay (AID 1963582; active means well fitted activation curve with a large enough effect in the signal ratio in the repeat runs, not every such curve was filed as active; the % refers to the signal ratio). In short, it runs like this:
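16 h compound exposure (37 C) of p53 response element–bla cells, preceded by 5 h recovery at 37 C/5% CO2; read-out via LiveBLAzer B/G FRET substrate, 2 h RT, fluorescence intensity.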

Assay [11] deals with 5-hydroxytryptamine receptor 2A (Homo sapiens) (UniProt P28223). The assay can be described thus: 5-hydroxytryptamine receptor 2A (HTR2A) small molecule antagonists, cell-based qHTS assay (AID 1963586). Further: nearly all actives have a fitted effect of over 45% in size. In short, it runs like this:
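CHO cells stably expressing human HTR2A were plated for 18 h at 37 C, then loaded with calcium dye for 1 h. Compounds were preincubated 5 min at room temperature before DOI (4 nM solution) was added. Kinetic fluorescence was read for 3 min.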

Assay [12] has the same target. In words: 5-hydroxytryptamine receptor 2A (HTR2A) small molecule agonists, cell-based qHTS assay (AID 1963587). Further: nearly all actives have a fitted effect of over 30% in size. In a few lines: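 Kinetic calcium-flux fluorescence (2 min, 1 sec intervals) after compound addition in agonist mode. HTR2A-CHO cells were cultured 18 h, then dye-loaded 1 h at 37 C.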
Assay [13] concerns the target Muscarinic acetylcholine receptor M1 (Homo sapiens) (UniProt P11229). In words: Cholinergic receptor muscarinic 1 (CHRM1) small molecule agonists, cell-based qHTS assay (AID 1963589). Further: nearly all actives have a fitted effect of over 35% in size. In short, it runs like this:
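Homogeneous fluorescence calcium flux, agonist mode. Human M1-expressing CHO cells; compound dosed at 15 concentrations, three independent runs; signal sampled every 1 sec.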

Assay [14] in a line: cAMP Responsive Elements (CRE) small molecule agonists, cell-based qHTS assay (AID 1963590). In a few lines: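 HEK 293T cells stably bearing CRE-bla were plated at 2,000 cells per well and rested 18 h. Compounds, positive controls or DMSO were added for 3 h at 37 C. LiveBLAzer B/G substrate was then loaded for 2 h at room temperature.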
Assay [15] in a line: cAMP Responsive Elements (CRE) small molecule antagonists, cell-based qHTS assay (AID 1963591; active means well fitted inhibition curve with a large enough effect in the signal ratio in the repeat runs, not every such curve was filed as active; the % refers to the signal ratio; further: potency means the concentration at half of the fitted maximal effect). In short, it runs like this: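 First, CRE-bla HEK293T cells settled 18 h at 37 C. Next, compound and 0.25 uM final NKH477 were applied for 3 h. Last, LiveBLAzer B/G substrate was loaded for 2 h at room temperature.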
Assay [16] has as its target Beta-2 adrenergic receptor (Homo sapiens) (UniProt P07550). In words: Adrenergic beta2 receptor (ADRB2) small molecule antagonists, cell-based qHTS assay (AID 1963592). Further: series mostly up to about 92 µM; nearly all actives have a fitted effect of over 50% in size. In a few lines: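 Assay format: CHO-ADRB2 cells, 18-20hr seeding at 37C/5% CO2, then compound plus 1nM isoproterenol agonist mix for 0.5hr RT. Homogeneous time-resolved fluorescence cAMP detection after 1hr, expressed as 665/615 nm ratio.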

Assay [17] has the same target. In words: Adrenergic beta2 receptor (ADRB2) small molecule agonists, cell-based qHTS assay (AID 1963593).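 Further: CHO cells stably overexpressing human ADRB2.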 In a few lines: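 CHO cells stably over-expressing ADRB2 were plated overnight at 37C, then dosed with compounds plus a stimulation mix containing 100uM IBMX and 25uM Ro-20-1724 for 0.5hr at room temperature. cAMP was measured by HTRF competition, 1hr.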
Assay [18] deals with D(2) dopamine receptor (Homo sapiens) (UniProt P14416). The assay can be described thus: Dopamine D2 receptor (DRD2) small molecule agonists, cell-based qHTS assay (AID 1963594). Further: nearly all actives have a fitted effect of over 35% in size. In short, it runs like this:
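cAMP accumulation in DRD2-HEK293 cells measured by HTRF after 1 h detection; compounds added 10 min before NKH477 (200nM […]) forskolin-analogue stimulation, 30 min at room temperature, with Ro20-1724 present at 0.1 mM final.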

Assay [19] shares this target. In words: Dopamine D2 receptor (DRD2) small molecule antagonists, cell-based qHTS assay (AID 1963595; active means well fitted inhibition curve with a large enough effect in the signal ratio in the repeat runs, with a control signal flat; the % refers to the signal ratio). In a few lines: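 Antagonism was scored as restored cAMP in HEK293-DRD2 cells. These cells were stimulated with 200 nM NKH477 and 12 nM quinpirole for 30 min at room temperature, in the presence of 0.1 mM Ro20-1724.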
Assay [20] addresses Muscarinic acetylcholine receptor M1 (Homo sapiens) (UniProt P11229). The assay can be described thus: Cholinergic receptor muscarinic 1 (CHRM1) small molecule antagonists, cell-based qHTS assay (AID 1963588). Further: nearly all actives have a fitted effect of over 40% in size. In short, it runs like this: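 Compounds were tested at 15 concentrations in three independent runs. Dye-loaded CHRM1-CHO cells were exposed 5 min at room temperature before stimulation by acetylcholine added at 50nM. Intracellular calcium was read kinetically on FDSS for 3 min.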

D(2) dopamine receptor (Homo sapiens), sequence (P14416 whole entry, looked up): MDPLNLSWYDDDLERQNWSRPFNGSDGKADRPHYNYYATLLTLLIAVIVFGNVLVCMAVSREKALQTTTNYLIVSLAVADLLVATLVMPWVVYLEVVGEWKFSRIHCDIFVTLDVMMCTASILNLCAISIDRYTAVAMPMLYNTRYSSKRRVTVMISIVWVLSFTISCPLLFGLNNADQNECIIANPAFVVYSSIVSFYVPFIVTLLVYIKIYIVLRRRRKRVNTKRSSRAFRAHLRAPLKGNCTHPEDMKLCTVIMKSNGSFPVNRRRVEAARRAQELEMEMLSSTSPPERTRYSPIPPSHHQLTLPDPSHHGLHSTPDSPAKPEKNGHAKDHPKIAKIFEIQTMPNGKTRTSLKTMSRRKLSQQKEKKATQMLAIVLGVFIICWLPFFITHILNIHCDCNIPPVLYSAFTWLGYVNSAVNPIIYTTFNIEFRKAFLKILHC
KiSS-1 receptor (Homo sapiens), sequence (Q969F8 whole entry, looked up): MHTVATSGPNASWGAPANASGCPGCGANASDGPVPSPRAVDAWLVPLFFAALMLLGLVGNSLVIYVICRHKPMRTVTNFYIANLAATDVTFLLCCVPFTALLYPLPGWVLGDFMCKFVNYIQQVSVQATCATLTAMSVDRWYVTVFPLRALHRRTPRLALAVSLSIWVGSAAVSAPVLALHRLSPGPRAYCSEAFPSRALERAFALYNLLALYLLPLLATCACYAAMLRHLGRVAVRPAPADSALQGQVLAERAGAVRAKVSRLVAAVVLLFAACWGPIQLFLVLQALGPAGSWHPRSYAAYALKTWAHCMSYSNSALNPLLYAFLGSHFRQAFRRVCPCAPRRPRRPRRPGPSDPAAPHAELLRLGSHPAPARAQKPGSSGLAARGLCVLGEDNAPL
Beta-2 adrenergic receptor (Homo sapiens), sequence (P07550 whole entry, looked up): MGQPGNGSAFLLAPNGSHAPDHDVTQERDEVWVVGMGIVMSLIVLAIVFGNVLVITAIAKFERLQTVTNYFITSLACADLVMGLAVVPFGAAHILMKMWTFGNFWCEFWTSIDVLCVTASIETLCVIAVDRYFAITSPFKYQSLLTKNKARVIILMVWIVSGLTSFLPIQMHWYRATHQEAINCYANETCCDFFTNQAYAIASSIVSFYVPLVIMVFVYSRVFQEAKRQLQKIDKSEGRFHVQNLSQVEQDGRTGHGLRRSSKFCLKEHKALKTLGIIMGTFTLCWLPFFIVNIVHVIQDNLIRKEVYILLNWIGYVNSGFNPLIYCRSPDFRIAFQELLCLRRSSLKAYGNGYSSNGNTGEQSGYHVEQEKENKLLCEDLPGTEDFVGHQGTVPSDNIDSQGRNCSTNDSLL
Gonadotropin-releasing hormone receptor (Homo sapiens), sequence (P30968 whole entry, looked up): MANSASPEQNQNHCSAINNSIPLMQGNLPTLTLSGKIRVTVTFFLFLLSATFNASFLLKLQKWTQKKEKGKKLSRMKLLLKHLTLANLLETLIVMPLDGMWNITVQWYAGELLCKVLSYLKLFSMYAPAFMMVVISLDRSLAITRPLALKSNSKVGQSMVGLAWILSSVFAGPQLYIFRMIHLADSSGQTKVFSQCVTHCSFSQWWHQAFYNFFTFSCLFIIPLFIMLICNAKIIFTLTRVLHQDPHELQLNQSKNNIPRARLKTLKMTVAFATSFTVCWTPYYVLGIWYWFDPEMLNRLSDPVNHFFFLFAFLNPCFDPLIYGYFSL
5-hydroxytryptamine receptor 2A (Homo sapiens), sequence (P28223 whole entry, looked up): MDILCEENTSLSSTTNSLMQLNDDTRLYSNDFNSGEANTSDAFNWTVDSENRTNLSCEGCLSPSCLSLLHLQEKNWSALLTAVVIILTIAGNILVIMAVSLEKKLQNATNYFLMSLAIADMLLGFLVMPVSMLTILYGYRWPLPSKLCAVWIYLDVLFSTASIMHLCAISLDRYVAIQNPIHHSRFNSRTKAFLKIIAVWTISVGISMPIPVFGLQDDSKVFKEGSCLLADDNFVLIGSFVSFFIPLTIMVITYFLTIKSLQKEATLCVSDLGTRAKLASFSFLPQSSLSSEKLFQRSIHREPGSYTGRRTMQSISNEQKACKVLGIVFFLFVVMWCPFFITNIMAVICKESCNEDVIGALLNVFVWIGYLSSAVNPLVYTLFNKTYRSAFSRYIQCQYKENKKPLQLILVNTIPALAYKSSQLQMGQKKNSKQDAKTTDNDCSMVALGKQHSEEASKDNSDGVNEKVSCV
Muscarinic acetylcholine receptor M1 (Homo sapiens), sequence (P11229 whole entry, looked up): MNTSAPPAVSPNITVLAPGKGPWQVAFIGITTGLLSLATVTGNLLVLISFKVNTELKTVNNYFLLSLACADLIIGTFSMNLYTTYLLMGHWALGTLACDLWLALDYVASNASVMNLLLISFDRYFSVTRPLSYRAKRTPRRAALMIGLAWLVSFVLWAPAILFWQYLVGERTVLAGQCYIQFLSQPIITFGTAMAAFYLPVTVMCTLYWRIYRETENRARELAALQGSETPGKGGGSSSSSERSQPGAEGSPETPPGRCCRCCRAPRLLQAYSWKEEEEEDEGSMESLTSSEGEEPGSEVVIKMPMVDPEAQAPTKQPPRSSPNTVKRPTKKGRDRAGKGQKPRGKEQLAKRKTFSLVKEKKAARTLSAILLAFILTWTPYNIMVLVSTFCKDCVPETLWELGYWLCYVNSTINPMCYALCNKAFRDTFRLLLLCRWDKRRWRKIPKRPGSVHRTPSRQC

As to `N#CCc1cccc(C(F)(F)F)c1`, the Potency entry in assay [1], in [3], in [4], in assay [5], in assay [6] and in assay [9] was “inactive” throughout. Further, the Potency entry in assay [10], in [11], in assay [12], in assay [13], in [14] and in assay [15] was “inactive” each time. Besides, the Potency result in [16], in assay [17], in [18] and in assay [19] was “inactive” in each case. Further, the Potency in assay [2] is 68.6 µM (active); in [7], 40.8 µM (active); in [8], 45.8 µM (active).
On to `CC(=O)Nc1c(I)cc(I)c(C(=O)O)c1I`, for which the Potency result in [1], in assay [2], in assay [3], in assay [4], in [5] and in assay [6] was “inactive” throughout. Besides, the Potency result in [7], in assay [8], in [9], in assay [10], in assay [11] and in assay [20] was “inactive” in each case. In addition, the Potency result in assay [13], in assay [14], in assay [15], in assay [16], in assay [18] and in assay [19] was “inactive” in each case.
Regarding `CC/C=C\CC1=C(C)CCC1=O`, the Potency result in assay [1], in [2], in assay [3], in [4], in assay [5] and in [6] was “inactive” in each case. Moreover, the Potency entry in assay [7], in assay [8], in [9], in [11], in [20] and in assay [13] was “inactive” in each case. The Potency entry in [14], in assay [15], in assay [16], in [17], in assay [18] and in assay [19] was “inactive” each time.
As for `CC(=O)Oc1cccc(O)c1`, the Potency result in [1], in assay [2], in assay [3], in [4], in [5] and in [6] was “inactive” in each case. Also, the Potency result in [7], in assay [9], in assay [10], in assay [11], in assay [20] and in [13] was “inactive” throughout. Also, the Potency entry in assay [14], in assay [15], in assay [16], in assay [18] and in [19] was “inactive” throughout.
Consider `CC(C)(C)c1cc(Cc2cc(C(C)(C)C)c(O)c(C(C)(C)C)c2)cc(C(C)(C)C)c1O`, for which the Potency entry in assay [1], in assay [2], in assay [3], in assay [4], in assay [5] and in assay [7] was “inactive” throughout. For the same compound, the Potency entry in assay [8], in assay [9], in assay [11], in [12], in assay [20] and in assay [13] was “inactive” throughout. Further, the Potency result in assay [14], in [15], in assay [16], in assay [17] and in [18] was “inactive” each time.
Take `S=C(NC1CCCCC1)NC1CCCCC1`: the Potency is 26.8 µM (active) and 24.3 µM (active) in assay [1]; 15.1 µM (active) in assay [2]. In addition, the Potency entry in [3], in assay [4], in [5], in [7], in assay [8] and in assay [9] was “inactive” in each case. Moreover, the Potency entry in assay [11], in assay [12], in assay [20], in [13], in assay [14] and in assay [15] was “inactive” each time. For the same compound, the Potency result in [16], in assay [17], in assay [18] and in assay [19] was “inactive” in each case.
Consider `CCCC(C)CCC(C)=O` (centres undefined), for which the Potency entry in assay [1], in assay [2], in [3], in assay [4], in [5] and in assay [6] was “inactive” each time. The Potency entry in assay [7], in assay [8], in assay [10], in [11], in assay [12] and in assay [20] was “inactive” each time. Besides, the Potency entry in assay [13], in assay [14], in assay [15], in [16], in assay [17] and in assay [18] was “inactive” in each case. In addition, in [19], the Potency entry was “inactive”.
For `CC(C)(C)C(=O)OCOC(=O)C1N2C(=O)CC2S(=O)(=O)C1(C)C` (centres undefined), the Potency entry in assay [1], in assay [2], in assay [3], in assay [4], in [5] and in [6] was “inactive” each time. Also, the Potency result in [7], in assay [8], in assay [9], in assay [10], in assay [11] and in assay [12] was “inactive” throughout. The Potency entry in [20], in [13], in [14], in assay [17] and in assay [18] was “inactive” throughout. The Potency in assay [15] is 0.0119 µM (active).
